From PubChem BioAssay (NCI) come the findings set out here.

Holding throughout (assay): NCI-60 one-dose screen, 48 h (100 = growth as untreated, 0 = no growth, -100 = all killed)
Holding throughout (conditions): 10 µM unless noted

Experiment [1] has as its system NCI-H23 lung.
The test system of experiment [2] is NCI-H226 lung.
For experiment [3], the system named is NCI-H322M lung.
Experiment [4] deals with HOP-62 NSCLC.
In experiment [5] the test system is NCI-H460 lung.
In experiment [6] the test system is HOP-92 NSCLC.
In experiment [7] the test system is NCI-H522 lung.
Experiment [8] relates to A549/ATCC NSCLC.
The test system of experiment [9] is 786-0 renal.

Compounds without any hit were thinned out: in the full panel of roughly 83,000, 20% have a hit.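 In brief: 96-well plates, 48 h treatment, single concentration, percent growth endpoint.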 Unmarked numbers belong to inactive results. Activity calls are given as the source filed them. Rule for the calls: active = growth percent below 10; inactive = the rest.

For the compound `CS(=O)(=O)c1ccc(N/N=C/c2c(-c3ccc(S(C)(=O)=O)cc3)[nH]c3ccc(F)cc23)cc1`, the growth is 41.6% in experiment [1]; 67.2% in experiment [2]; 45% in [3]; 28.1% in experiment [4]; 12.8% in [5]; 16.3% in experiment [6]. The growth was 27.6% in [7], 44.7% in [8] and 15.9% in experiment [9].
Take `Nc1nc(I)c2ncn(C3OC(CO)C(O)C3O)c2n1` (stereo unspecified): the growth was 112% in experiment [1]; 91.6% in experiment [2]; 105% in experiment [3]; 95.8% in [4]; 110% in experiment [5]; 223% in [6]. Also, the growth in experiment [7] is 88.9%; in [8] it was 103%; in experiment [9], 103%.
Take `Cc1[nH]c(-c2nc3ccccc3[nH]2)c(C)c1C(=O)NNc1ccc(Cl)cc1`: the growth in experiment [1] is 91%; in [2] it was 84.1%; in [3] it was 89.6%; in experiment [4], 98.7%; in experiment [5] it was 103%; in experiment [6], 90.6%. Moreover, the growth in [7] was 80.9%; in experiment [8], 93.1%; in [9] it was 94.7%.
Consider `N#Cc1c(-c2ccc(C(F)(F)F)cc2)cc(N2CC(O)C2)n2c1nc1ccccc12`, for which the growth in experiment [1] is 67.7%; in experiment [2], 16.9%; in [3], 60.8%; in experiment [4], 7.8% (active); in [5], 27.8%; in experiment [6] it was -3.02% (active). Moreover, the results for the growth in [7], in experiment [8] and in experiment [9] were 34.7%, 48.1% and 20.7%, respectively.
As for `Cc1cnc(Nc2ccc(OCCN3CCCC3)cc2)nc1NCc1ccco1`, the growth in experiment [1] is 70.9%; in [2], 45.8%; in [3], 81.9%; in experiment [4], 60.4%; in [5], 72.8%; in [6] it was 54.8%. Besides, the growth in experiment [7] is 70.1%; in [8], 76.3%; in experiment [9], 60.7%.
As to `NC(=O)c1c(NC(=O)c2ccc(C(F)(F)F)cc2Cl)sc2c1CCC(=O)C2`, the growth in experiment [1] was -7.98% (active); in experiment [2], -22.6% (active); in experiment [3] it was 14%; in experiment [4] it was 1.14% (active); in [5] it was 0.92% (active); in [6], -61.7% (active). In addition, the growth in experiment [7] is -25.6% (active); in experiment [8], 9.42% (active); in experiment [9] it was 17.1%.
`CCOC(=O)c1ccc(NC(=O)CCCN(CC)CC)cc1`: the growth is 95.4% in [1]; 103% in experiment [2]; 92.4% in experiment [3]; 101% in experiment [4]; 107% in [5]; 78% in experiment [6]. For the same compound, the growth in experiment [7] is 63.6%; in experiment [8], 90.5%; in experiment [9], 87.2%.
Consider `CC12CC(C#N)CCC1O2` (stereo unspecified), for which the growth in experiment [1] is 109%; in [2], 115%; in [3], 127%; in experiment [4], 108%; in [5] it was 103%; in [6], 93%. Also, the growth in experiment [7] was 109%; in experiment [8] it was 100%; in experiment [9] it was 102%.
Take `CCN(CC)CCCNC(=O)c1ccc(N)cc1`: the growth in [1] is 101%; in experiment [2], 101%; in experiment [3], 94.7%; in [4], 98.5%; in experiment [5], 103%; in [6] it was 101%. For the same compound, the growth in experiment [7] is 101%; in experiment [8], 105%; in experiment [9], 100%.
On to `CNC1(C#N)CCN(Cc2ccccc2)CC1`, for which the growth is 97.6% in experiment [1]; 104% in experiment [2]; 336% in [3]; 87.2% in [4]; 108% in [5]; 85.1% in [6]. The growth in experiment [7] was 90.1%; in experiment [8], 98.1%; in experiment [9] it was 73.1%.
As to `CN(CCC(=O)/C(=C\c1ccccc1)c1ccc(Cl)cc1)Cc1ccccc1`, the growth is 29.2% in experiment [1]; 65.6% in experiment [2]; 71.2% in [3]; 47.6% in experiment [4]; 42.2% in experiment [5]; 82.9% in [6]. Moreover, the results for the growth in [7], in [8] and in experiment [9] were -45.9% (active), 85.9% and -64.5% (active), respectively.
For the compound `COc1cc2oc3cc(C)oc(=O)c3c2cc1OC`, the growth in [1] is 94.1%; in [2], 96.8%; in experiment [3], 103%; in experiment [4] it was 93.2%; in experiment [5], 105%; in experiment [6] it was 92.9%. In addition, the growth in [7] is 82.1%; in [8], 87.7%; in experiment [9] it was 83.4%.
`COc1ccc(-c2cn(-c3cccc(C(=O)/C=C/c4cc(OC)c(OC)c(OC)c4)c3)c(=O)[nH]2)cc1`: the growth in experiment [1] was -2.28% (active); in experiment [2], 32.9%; in experiment [3], 106%; in experiment [4], 229%; in experiment [5], -44.1% (active); in experiment [6] it was -3.4% (active). Further, the growth in experiment [7] is -38.7% (active); in [8] it was 46.4%; in experiment [9], -89.4% (active).
Regarding `CNC(=O)c1cc(Oc2ccc3nc(Nc4cc(Cl)cc(Cl)c4)ccc3c2)ccn1`, the growth in experiment [1] was 70.6%; in experiment [2], 81.9%; in [3], 82.9%; in experiment [4] it was 72.1%; in experiment [5], 66.9%; in experiment [6], 67.6%. In addition, the results for the growth in experiment [7], in [8] and in [9] were 29.6%, 49.3% and 82.6%, respectively.
